Laboratory results published in PubChem BioAssay (Tox21).
Inconclusive results are not listed. Calls of active or inactive are those of the source. Unless noted, calls come from the whole dose curve; as a rule, active = well fitted curve in the direction sought with a large enough effect in the repeat runs; inconclusive = weak or mixed curves; inactive = no such curve, though single readings can be large; an effect the other way counts as inactive or inconclusive.

How the values were obtained:
[1] = target: Luciferin 4-monooxygenase (Photinus pyralis) (UniProt P08659); assay: qHTS assay to identify small molecule inhibitors of firefly luciferase (AID 1224835); note: series mostly up to about 120 µM; nearly all actives have a fitted effect of over 25% in size
Chain of Luciferin 4-monooxygenase (Photinus pyralis) (P08659 whole entry, looked up): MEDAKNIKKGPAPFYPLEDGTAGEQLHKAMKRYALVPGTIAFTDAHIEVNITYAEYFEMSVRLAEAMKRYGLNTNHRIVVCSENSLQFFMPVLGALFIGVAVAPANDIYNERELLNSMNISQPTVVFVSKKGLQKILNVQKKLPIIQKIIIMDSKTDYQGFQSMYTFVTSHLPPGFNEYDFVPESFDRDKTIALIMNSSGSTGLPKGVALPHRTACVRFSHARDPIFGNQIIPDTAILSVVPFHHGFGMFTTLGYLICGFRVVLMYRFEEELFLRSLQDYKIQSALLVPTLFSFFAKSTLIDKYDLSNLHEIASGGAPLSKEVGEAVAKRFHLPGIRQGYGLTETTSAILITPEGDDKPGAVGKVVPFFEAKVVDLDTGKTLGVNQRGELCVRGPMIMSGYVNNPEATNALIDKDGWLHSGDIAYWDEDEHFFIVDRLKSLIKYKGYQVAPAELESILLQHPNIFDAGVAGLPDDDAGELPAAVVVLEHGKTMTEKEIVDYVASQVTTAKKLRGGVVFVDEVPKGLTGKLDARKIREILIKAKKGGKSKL
Procedure, shortened: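 Quantitative HTS format; KM concentrations of both substrates. Purified P. pyralis FLuc activity quantified from luminescence images.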

[2] = qHTS assay to identify small molecule agonists of the constitutive androstane receptor (CAR) signaling pathway - cell viability counter screen (AID 1224836); note: series mostly up to about 92 µM; nearly all actives have a fitted effect of over 45% in size
Procedure, shortened: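 Multiplexed viability check: HepG2-CYP2B6-hCAR cells, 15-point compound dosing, 0.75 uM PK11195 final, 23 h at 37 C, CellTiter-Fluor fluorescence.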

[3] = qHTS assay to identify small molecule antagonists of the constitutive androstane receptor (CAR) signaling pathway - cell viability counter screen (AID 1224837); note: series mostly up to about 92 µM; nearly all actives have a fitted effect of over 45% in size
Procedure, shortened: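 To flag cytotoxic false antagonists, HepG2 hCAR/CYP2B6-2.2kb cells were treated 23 hr with 15-concentration compound series and 50 nM CITCO at 37 C/5% CO2; CellTiter-Fluor fluorescence was the measured end point.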

[4] = target: Nuclear receptor subfamily 1 group I member 3 (Homo sapiens) (UniProt Q14994); assay: qHTS assay to identify small molecule antagonists of the constitutive androstane receptor (CAR) signaling pathway (AID 1224838);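 note: HepG2 cells stably expressing hCAR with CYP2B6 luciferase reporter stimulated by CITCO; nearly all actives have a fitted effect of over 40% in size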
Chain of Nuclear receptor subfamily 1 group I member 3 (Homo sapiens) (Q14994 whole entry, looked up): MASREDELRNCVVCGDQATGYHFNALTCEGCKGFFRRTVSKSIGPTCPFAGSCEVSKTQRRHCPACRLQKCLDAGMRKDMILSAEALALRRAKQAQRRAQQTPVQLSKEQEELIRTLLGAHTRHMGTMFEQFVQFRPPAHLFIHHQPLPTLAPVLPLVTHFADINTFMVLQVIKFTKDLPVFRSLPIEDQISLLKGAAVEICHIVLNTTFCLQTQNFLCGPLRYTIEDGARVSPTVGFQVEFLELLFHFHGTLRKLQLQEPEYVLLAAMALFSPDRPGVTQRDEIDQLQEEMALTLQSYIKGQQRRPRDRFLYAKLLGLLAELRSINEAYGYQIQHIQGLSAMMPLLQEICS
Procedure, shortened: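 Human hepatoma HepG2 cells expressing hCAR and a CYP2B6 promoter (2.2 kb) luciferase construct; compound titration (15 points) with 50 nM CITCO final, 24 h at 37 C/5% CO2; luminescence via ONE-Glo after 30 min at room temperature.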

[5] = target: Nuclear receptor subfamily 1 group I member 3 (Homo sapiens) (UniProt Q14994); assay: qHTS assay to identify small molecule agonists of the constitutive androstane receptor (CAR) signaling pathway (AID 1224839);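 note: HepG2 cells stably carrying human CAR and a CYP2B6 luciferase reporter; series mostly up to about 92 µM; nearly all actives have a fitted effect of over 15% in size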
Procedure, shortened: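 Using human hepatoma HepG2 cells engineered with hCAR and a CYP2B6-2.2kb reporter, 15-concentration compound series were incubated 24 h alongside PK11195 at 0.75 uM final, with luminescence quantified afterwards.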

[6] = qHTS assay to identify small molecule antagonists of the estrogen related receptor signaling pathway with the pleiotropic PPARgamma coactivator (PGC) from Tox21 10K library - cell viability counter screen (AID 1224840; active = well fitted cell-killing curve with a large enough effect in the repeat runs, not every such curve was filed as active; note: nearly all actives have a fitted effect of over 40% in size)
Procedure, shortened: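 Seeded PGC/ERR cells (2,000/well, 6 h, 37 C/5% CO2) get compound by pin tool; 17.5 h incubation at 37 C; CellTiter-Fluor added, 30 min, fluorescence measured.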

[7] = qHTS assay to identify small molecule agonists of the hypoxia (HIF-1) signaling pathway - cell viability counter screen (AID 1224844; calls by dose curve; note: nearly all actives have a fitted effect of over 50% in size)
Procedure, shortened: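 HRE-bla ME-180; 0.5% dFBS; cpd 17 h, 37C, 5% CO2; CellTiter-Glo lum., 30 min RT, post-FRET read, same wells.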

[8] = qHTS assay to identify small molecule agonists of H2AX (AID 1224845; active = well fitted activation curve with a large enough effect in the signal ratio in the repeat runs, not every such curve was filed as active; the % refers to the signal ratio)
Procedure, shortened: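 Wild-type CHO-K1 cells plated overnight, then exposed 3 hr at 37C to compounds at 15 concentrations (0.76% DMSO). Lysed, then HTRF anti-pH2AX(S139)-cryptate/anti-H2AX-d2 detection after 24 hr at room temperature; emissions 665 and 620 nm.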

[9] = qHTS assay to identify small molecule agonists of the hypoxia (HIF-1) signaling pathway (AID 1224846; active = well fitted activation curve with a large enough effect in the signal ratio in the repeat runs, not every such curve was filed as active; the % refers to the signal ratio)
Procedure, shortened: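 Reporter induction in HRE-bla ME-180 cells is taken as agonism: cells sit 5 hrs after plating, receive compounds or DMSO only, incubate 17 hrs at 37C under 5% CO2, and are loaded with CCF4-AM for beta-lactamase FRET measurement.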

[10] = qHTS assay to identify small molecule agonists of H2AX - cell viability counter screen (AID 1224847; calls by dose curve; note: top concentration of the series differs between compounds; nearly all actives have a fitted effect of over 30% in size)
Procedure, shortened: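 After overnight plating of 1000 CHO-K1 cells per well, a 15-concentration compound series was applied for 3 hr at 37C. Luminescence from CellTiter-Glo, read following 30 min at room temperature, reflected cell viability.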

[11] = qHTS RealTime-Glo MT Cell Viability Assay in HepG2 cells - 24 hour (AID 1224867); note: nearly all actives have a fitted effect of over 50% in size
Procedure, shortened: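 HepG2 cells (600/well) were dispensed with RealTime-Glo reagents, incubated 5 h at 37 °C, then treated with compounds in DMSO for up to 40 h. Nonlytic NanoLuc luminescence reflecting viable cells was read at each stated time point.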

[12] = qHTS RealTime-Glo MT Cell Viability Assay in HEK293 cells - 32 hour (AID 1224868); note: top concentration of the series differs between compounds; nearly all actives have a fitted effect of over 50% in size
Procedure, shortened: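 HEK293 cells seeded with NanoLuc/prosubstrate reagent, rested 5 h at 37 C, then dosed and kept at 37 C up to 40 h. Nonlytic real-time luminescence from viable cells read at 0, 8, 16, 24, 32 and 40 h.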

[13] = A CellTox Green Cytotoxicity Assay to monitor cytotoxicity in HEK293 cells - 0 hour (AID 1224869); note: nearly all actives have a fitted effect of over 50% in size
Procedure, shortened: (§1)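 Tox21 screen in HEK293: membrane-impermeant cyanine dye fluoresces on binding dead-cell DNA; compound pinned 5 h post-seeding, plates held at 37 C, signal read repeatedly through 40 h.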

[14] = qHTS RealTime-Glo MT Cell Viability Assay in HepG2 cells - 40 hour (AID 1224870); note: nearly all actives have a fitted effect of over 50% in size
Procedure, shortened: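 HepG2 cells mixed with RealTime-Glo MT reagents (NanoLuc plus cell-permeant prosubstrate) were seeded at 600 cells/well, incubated 5 h at 37 C/5% CO2, then pinned with compounds in DMSO; nonlytic luminescence tracked viability during 40 h treatment.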

[15] = A CellTox Green Cytotoxicity Assay to monitor cytotoxicity in HEK293 cells - 40 hour (AID 1224871); note: nearly all actives have a fitted effect of over 45% in size
Procedure, shortened: as §1

[16] = target: Thyrotropin receptor (Homo sapiens) (UniProt P16473); assay: qHTS assay to identify small molecule agonists of the thyroid stimulating hormone receptor (TSHR) signaling pathway (AID 1224843; calls by dose curve; note: nearly all actives have a fitted effect of over 45% in size)
Chain of Thyrotropin receptor (Homo sapiens) (P16473 whole entry, looked up): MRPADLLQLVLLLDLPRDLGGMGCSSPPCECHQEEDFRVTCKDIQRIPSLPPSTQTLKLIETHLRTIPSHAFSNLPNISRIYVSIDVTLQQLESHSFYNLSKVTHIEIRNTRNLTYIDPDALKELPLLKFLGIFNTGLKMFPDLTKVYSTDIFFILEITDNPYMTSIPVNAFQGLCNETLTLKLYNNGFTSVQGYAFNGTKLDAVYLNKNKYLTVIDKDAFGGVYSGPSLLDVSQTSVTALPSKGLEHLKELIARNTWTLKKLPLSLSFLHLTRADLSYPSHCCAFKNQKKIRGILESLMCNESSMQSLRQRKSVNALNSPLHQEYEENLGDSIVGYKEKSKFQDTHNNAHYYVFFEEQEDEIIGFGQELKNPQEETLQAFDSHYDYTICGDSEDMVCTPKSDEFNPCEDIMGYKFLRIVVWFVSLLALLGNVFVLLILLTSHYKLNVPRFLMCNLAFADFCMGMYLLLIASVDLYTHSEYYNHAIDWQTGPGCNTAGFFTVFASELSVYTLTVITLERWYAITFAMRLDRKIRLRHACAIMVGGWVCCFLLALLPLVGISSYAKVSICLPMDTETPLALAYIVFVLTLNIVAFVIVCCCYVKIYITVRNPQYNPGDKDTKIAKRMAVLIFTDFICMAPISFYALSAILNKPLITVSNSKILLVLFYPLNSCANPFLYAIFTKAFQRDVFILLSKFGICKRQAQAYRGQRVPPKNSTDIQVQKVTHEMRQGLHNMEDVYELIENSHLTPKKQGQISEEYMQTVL
Procedure, shortened: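 Compounds are titrated over 15 concentrations, in triplicate, onto TSHR-HEK293 cells seeded at 800/well. Plates sit 30 min at room temperature before cAMP-d2 and anti-cAMP cryptate are added; signal is read after a further hour.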

Measured: Potency

C=COC(=O)C(C)(CC)CCC(C)C (stereo not given)
inactive: [1] | [2] | [3] | [4] | [5] | [6] | [7] | [8] | [9] | [10] | [11] | [12] | [13] | [14] | [15]

CC(C)(C#N)Nc1nc(Cl)nc(NC2CC2)n1
inactive: [1] | [2] | [3] | [4] | [5] | [6] | [16] | [7] | [9] | [11] | [12] | [13] | [14] | [15]

C=C[Si](OC(C)=O)(OC(C)=O)OC(C)=O
inactive: [1] | [2] | [3] | [4] | [5] | [6] | [7] | [8] | [9] | [10] | [11] | [12] | [13] | [14] | [15]

C=C(C)C(=O)OCC1CCCO1 (stereo not given)
inactive: [1] | [2] | [3] | [4] | [5] | [6] | [7] | [8] | [9] | [10] | [11] | [12] | [13] | [14] | [15]

CCCCc1ccc2c(n1)[C@@H](c1ccc(OC)cc1C[C@H](C)C(=O)O)[C@H](C(=O)O)[C@H]2c1ccc2c(c1)OCO2
inactive: [1] | [2] | [3] | [4] | [5] | [6] | [16] | [7] | [8] | [9] | [11] | [12] | [13] | [14]

CC(C(=O)O)c1cccc(Oc2ccccc2)c1 (stereo not given)
inactive: [1] | [2] | [3] | [4] | [5] | [6] | [7] | [8] | [11] | [12] | [13] | [14] | [15]

COc1c(N2CCNC(C)C2)c(F)cc2c(=O)c(C(=O)O)cn(C3CC3)c12 (stereo not given)
inactive: [1] | [2] | [3] | [4] | [5] | [6] | [7] | [8] | [9] | [10] | [11] | [12] | [13] | [14]

C=CC(C)(CCC=C(C)C)OC(=O)CC (stereo not given)
inactive: [1] | [2] | [3] | [4] | [5] | [6] | [16] | [7] | [9] | [10] | [11] | [12] | [13] | [14] | [15]
